Calls of active or inactive are those of the source. Unless noted, how the calls were made is not given here.
Tests used:
[1] = system: Wnt5a (protein binding on small-molecule microarray); experiment: Wnt5a binders on small-molecule microarray, primary screen, biophysical, 635/667 nm fluorescence (AID 1142); conditions: 635 nm fluorescence, higher = more signal;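 further: fluorescence read at 667 nm with signal to noise per printed feature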
[2] = cell viability in Huh7 cells, primary screen, cytotoxicity control for HCV replication inhibitor project, CellTiter-Glo luminescence, basal, 48 h (AID 1143); conditions: Huh7 HCV replicon, higher = more signal, called active from +8 up or from −8 down;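 further: Huh7 hepatoma cells carrying a hepatitis C replication reporter with no stimulus; test concentration not given here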
[3] = P. aeruginosa biofilm formation inhibitors, primary screen, PAO1 strain, BacTiter-Glo luminescence, LB-PBS (AID 1144); conditions: 12 h, higher = more signal
[4] = CREB reporter modulators without forskolin, primary screen, cell-based, PC12, CRE-LacZ reporter, unstimulated (AID 1145); conditions: no forskolin, luminescence, 4.5 h, higher = more signal, called active from +8 up or from −8 down
[5] = CREB reporter modulators under forskolin, primary screen, cell-based, PC12, CRE-LacZ reporter, forskolin-stimulated (AID 1146); conditions: luminescence, 4.5 h, higher = more signal, called active from +8 up or from −8 down;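 further: PC12 cells with 6xCRE LacZ reporter stimulated by forskolin 10 µM; beta-galactosidase reporter signal reflecting CREB driven transcription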
[6] = target: Streptavidin (Streptomyces avidinii) (UniProt P22629); experiment: streptavidin binders on small-molecule microarray, primary screen, artefact control for SMM compound annotation, biophysical, 635/667 nm fluorescence (AID 1147); conditions: streptavidin binding, higher = more signal;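 further: signal reflects streptavidin binding to arrayed compounds as a control protein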
Chain of Streptavidin (Streptomyces avidinii) (P22629 whole entry, looked up): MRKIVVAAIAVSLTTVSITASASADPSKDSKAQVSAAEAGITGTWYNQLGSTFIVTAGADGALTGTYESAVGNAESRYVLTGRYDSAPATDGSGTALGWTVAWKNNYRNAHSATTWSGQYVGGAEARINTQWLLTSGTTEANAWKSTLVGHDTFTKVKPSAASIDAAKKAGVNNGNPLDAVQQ

[7] = small-molecule binders of probe aInhba, primary screen, biochemical, small-molecule microarray, 635/667 nm fluorescence (AID 1148); conditions: higher = more signal;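 further: score merges 667nm spot fluorescence with signal-to-noise for antibody binding to printed compounds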
[8] = target: Torsin-1A (Homo sapiens) (UniProt O14656); experiment: torsin A binders from cell lysate, primary screen, small-molecule microarray, wild-type, 635/667 nm (AID 1149); conditions: COS7 hTOR1A-WT lysate, 635 nm fluorescence, higher = more signal
Chain of Torsin-1A (Homo sapiens) (O14656 whole entry, looked up): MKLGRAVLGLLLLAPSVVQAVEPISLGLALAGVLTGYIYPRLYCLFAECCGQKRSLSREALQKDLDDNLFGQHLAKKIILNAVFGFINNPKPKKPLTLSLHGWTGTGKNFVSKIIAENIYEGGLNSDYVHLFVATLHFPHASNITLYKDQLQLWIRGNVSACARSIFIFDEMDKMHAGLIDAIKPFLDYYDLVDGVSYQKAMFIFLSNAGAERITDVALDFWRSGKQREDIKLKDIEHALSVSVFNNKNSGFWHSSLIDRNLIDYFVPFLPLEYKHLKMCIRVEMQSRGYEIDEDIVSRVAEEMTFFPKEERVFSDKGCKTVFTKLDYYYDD

[9] = target: Torsin-1A (Homo sapiens) (UniProt O14656); experiment: small-molecule binders of mutant TOR1A in lysate, primary screen, cell lysate, small-molecule microarray, COS7 lysate, 635/667 nm fluorescence (AID 1150); conditions: COS7 hTOR1A mutant lysate, 635 nm fluorescence, higher = more signal;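 further: score pools 667 nm emission and signal to noise measuring lysate protein binding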
[10] = system: Sonic hedgehog protein (Shh); experiment: small-molecule binders of Shh protein, primary screen, biochemical, small-molecule microarray, 635/667 nm fluorescence (AID 1151); conditions: small-molecule microarray binding, 635 nm fluorescence; higher = more signal;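 further: Shh protein binding to compounds spotted on small-molecule microarray slides; score combines spot fluorescence intensity with signal-to-noise across triplicate slides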
[11] = E. coli DRC41 culture turbidity changes, primary screen, E. coli filamentation inducer project, strain DRC41, OD650, 48 h (AID 1152);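 further: E. coli MC1000 strain DRC41 lacking acrAB efflux pump and sulA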; conditions: E. coli DRC41 (acrAB sulA), higher = more signal, called active from +8 up or from −8 down
[12] = small-molecule binders of probe aLefty1, primary screen, biochemical, small-molecule microarray, 635/667 nm fluorescence (AID 1153); conditions: higher = more signal;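 further: score merges spot fluorescence with signal-to-noise ratio from the scanned slide images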
[13] = PSAC antagonists in infected red cells, primary screen, cell-based, P. falciparum Indochina, OD700, 1 h (AID 1154); conditions: P. falciparum Indochina infected RBC osmotic lysis, higher = more signal, called active from +8 up or from −8 down
[14] = PSAC antagonists in infected red cells, primary screen, cell-based, P. falciparum Indochina, OD700, 2 h (AID 1155);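 further: lysis reports solute entry through the parasite surface anion channel PSAC; channel blockers reduce lysis of infected cells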; conditions: P. falciparum Indochina infected erythrocytes, osmotic lysis OD700; higher = more signal, called active from +8 up or from −8 down
[15] = osmotic lysis modulators in infected erythrocytes, primary screen, PSAC antagonist project, cell-based, P. falciparum Indochina, OD700, 3 h (AID 1156); conditions: higher = more signal, called active from +8 up or from −8 down
[16] = PSAC antagonists in infected red cells, primary screen, cell-based, P. falciparum Indochina, OD700, 18 h (AID 1157); conditions: P. falciparum Indochina infected erythrocytes, osmotic lysis OD700, 18 h; higher = more signal, called active from +8 up or from −8 down
[17] = modulators of S6 phosphorylation in cells, primary screen, cell-based, A549, cytoblot, luminescence, serum-stimulated (AID 1158); conditions: A549 phospho-S6 cytoblot, 5 h, higher = more signal;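 further: serum-stimulated A549 lung adenocarcinoma cells; signal is phosphorylated S6 detected by cytoblot immunostaining with HRP secondary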
[18] = target: NADPH oxidase 2 (Homo sapiens) (UniProt P04839); experiment: NOX2-dependent H2O2 signal modulators, primary screen, NOX inhibitor project, cell-based, HEK293-NOX2, PMA-stimulated, Amplex Red fluorescence (AID 1159); conditions: 45 min, higher = more signal, called active from +8 up or from −8 down; further: test concentration not given here
Chain of NADPH oxidase 2 (Homo sapiens) (P04839 whole entry, looked up): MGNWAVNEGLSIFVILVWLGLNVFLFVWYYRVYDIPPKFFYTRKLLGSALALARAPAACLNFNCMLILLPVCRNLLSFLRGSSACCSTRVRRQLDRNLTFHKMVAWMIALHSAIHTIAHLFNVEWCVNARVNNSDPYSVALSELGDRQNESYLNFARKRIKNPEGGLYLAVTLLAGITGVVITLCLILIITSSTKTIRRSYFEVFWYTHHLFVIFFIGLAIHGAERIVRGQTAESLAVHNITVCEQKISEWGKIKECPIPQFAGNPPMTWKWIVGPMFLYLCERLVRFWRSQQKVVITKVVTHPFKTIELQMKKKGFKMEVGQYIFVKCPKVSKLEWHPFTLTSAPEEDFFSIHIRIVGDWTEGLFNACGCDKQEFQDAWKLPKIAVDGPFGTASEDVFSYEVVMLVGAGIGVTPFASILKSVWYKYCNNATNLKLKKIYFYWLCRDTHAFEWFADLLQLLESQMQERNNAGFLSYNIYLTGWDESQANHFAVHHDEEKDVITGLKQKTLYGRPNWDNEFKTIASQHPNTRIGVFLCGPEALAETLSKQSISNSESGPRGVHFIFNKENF

[19] = target: NADPH oxidase 4 (Homo sapiens) (UniProt Q9NPH5); experiment: NOX4-dependent H2O2 signal modulators, primary screen, NOX inhibitor project, cell-based, HEK293-NOX4, tetracycline-induced, Amplex Red fluorescence (AID 1160); conditions: 45 min, higher = more signal, called active from +8 up or from −8 down
Chain of NADPH oxidase 4 (Homo sapiens) (Q9NPH5 whole entry, looked up): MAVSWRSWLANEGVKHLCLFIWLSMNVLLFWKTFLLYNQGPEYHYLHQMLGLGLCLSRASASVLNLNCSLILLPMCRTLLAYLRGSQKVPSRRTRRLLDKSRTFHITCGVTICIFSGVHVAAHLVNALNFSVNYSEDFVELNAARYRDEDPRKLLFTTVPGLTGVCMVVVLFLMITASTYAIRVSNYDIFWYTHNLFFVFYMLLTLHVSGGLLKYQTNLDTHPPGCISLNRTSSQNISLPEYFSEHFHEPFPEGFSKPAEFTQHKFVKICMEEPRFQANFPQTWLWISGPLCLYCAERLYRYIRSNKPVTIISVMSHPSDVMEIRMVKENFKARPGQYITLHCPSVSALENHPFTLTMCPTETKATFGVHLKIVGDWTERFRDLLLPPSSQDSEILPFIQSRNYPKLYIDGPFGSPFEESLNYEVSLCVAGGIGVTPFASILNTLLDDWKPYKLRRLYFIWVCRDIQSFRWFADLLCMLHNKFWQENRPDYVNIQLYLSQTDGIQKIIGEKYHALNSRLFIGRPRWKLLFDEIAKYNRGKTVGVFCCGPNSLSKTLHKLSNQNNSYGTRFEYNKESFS

[20] = target: NADPH oxidase 5 (Homo sapiens) (UniProt Q96PH1); experiment: NOX5-dependent H2O2 signal modulators, primary screen, NOX inhibitor project, cell-based, HEK293-NOX5, Amplex Red fluorescence (AID 1161); conditions: HEK293-NOX5, ionomycin, 45 min, higher = more signal
Chain of NADPH oxidase 5 (Homo sapiens) (Q96PH1 whole entry, looked up): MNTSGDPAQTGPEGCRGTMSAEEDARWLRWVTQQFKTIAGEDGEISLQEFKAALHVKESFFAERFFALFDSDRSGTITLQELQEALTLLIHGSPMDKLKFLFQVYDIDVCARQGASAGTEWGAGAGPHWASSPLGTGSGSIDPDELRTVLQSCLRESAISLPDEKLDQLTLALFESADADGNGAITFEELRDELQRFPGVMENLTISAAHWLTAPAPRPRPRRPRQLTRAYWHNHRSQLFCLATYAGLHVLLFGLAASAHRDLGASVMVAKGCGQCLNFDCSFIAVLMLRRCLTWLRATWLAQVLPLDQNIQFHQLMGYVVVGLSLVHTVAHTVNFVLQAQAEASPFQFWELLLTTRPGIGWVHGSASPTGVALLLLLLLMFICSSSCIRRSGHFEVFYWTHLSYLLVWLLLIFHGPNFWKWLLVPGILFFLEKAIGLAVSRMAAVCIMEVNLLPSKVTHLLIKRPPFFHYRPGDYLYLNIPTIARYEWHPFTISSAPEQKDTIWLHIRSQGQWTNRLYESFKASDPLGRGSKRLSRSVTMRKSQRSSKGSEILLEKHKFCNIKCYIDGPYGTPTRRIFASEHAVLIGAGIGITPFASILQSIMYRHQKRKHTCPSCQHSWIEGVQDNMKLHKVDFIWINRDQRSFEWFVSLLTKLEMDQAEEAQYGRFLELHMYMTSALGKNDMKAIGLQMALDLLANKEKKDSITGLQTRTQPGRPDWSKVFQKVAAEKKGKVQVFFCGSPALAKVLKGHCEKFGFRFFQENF

Structure (SMILES) | composite z-score [1] | z-score [2] | z-score [3] | z-score [4] | z-score [5] | composite z-score [6] | composite z-score [7] | composite z-score [8] | composite z-score [9] | composite z-score [10] | z-score [11] | composite z-score [12] | z-score [13] | z-score [14] | z-score [15] | z-score [16] | z-score [17] | z-score [18] | z-score [19] | z-score [20]
CC(CCN1CCCc2nc(C)c(C)cc21)=NOC[C@@H](C)[C@H](OCc1ccccc1)C(C)C | -0.257 | -1.01 (inactive) | -0.47 (inactive) | -1.14 (inactive) | -0.186 (inactive) | -0.983 | -0.101 | -0.469 | -0.931 | 0.0185 | 0.259 (inactive) | -0.147 | 1.25 (inactive) | -1.75 (inactive) | -0.167 (inactive) | -1.84 (inactive) | 2 | -2.43 (inactive) | -1.68 (inactive) | -1.12
CC(=O)OC[C@H]1O[C@H](C#CCCc2ccccc2)C=C[C@@H]1OC(C)=O | -0.0248 | -1.42 (inactive) | 1.34 (inactive) | -0.339 (inactive) | 0.859 (inactive) | -0.0683 | -0.0719 | 0.27 | 0.553 | 1.52 | -0.2 (inactive) | 0.233 | 1.43 (inactive) | 0.317 (inactive) | 0.182 (inactive) | 0.148 (inactive) | -0.427 | -1.58 (inactive) | 1.39 (inactive) | 1.07
C[C@H]1CC[C@H]2C(=O)OC(COc3ccc(C(C)(C)C)cc3)CN2[C@@H]1c1ccc(Br)cc1 (stereo not given in full) | 0.253 | -0.259 (inactive) | -1.12 (inactive) | 2.36 (inactive) | -1.04 (inactive) | 0.468 | -0.176 | 0.213 | 0.179 | 0.0438 | 0.786 (inactive) | -0.103 | 1.39 (inactive) | 0.0974 (inactive) | -1.24 (inactive) | 0.0011 (inactive) | 0.0307 | 0.426 (inactive) | 0.317 (inactive) | 0.671
O=C1CCCC=C1C(O)C1CCCCC1 (stereo not given) | -0.028 | 0.869 (inactive) | 0.993 (inactive) | 0.198 (inactive) | 0.85 (inactive) | -0.234 | -0.122 | -0.19 | 0.44 | 0.628 | 0.411 (inactive) | -0.312 | -0.0549 (inactive) | 0.494 (inactive) | -0.663 (inactive) | 0.0748 (inactive) | -0.178 | 1.46 (inactive) | -0.419 (inactive) | -0.928

From PubChem BioAssay
